Most compounds without a hit are left out; they make up all but 7.4% or so of the library.
ELG1 genotoxic = qHTS screen for small molecules that induce genotoxicity in human embryonic kidney (HEK293T) cells expressing luciferase-tagged ELG1. HEK293T ELG1-luciferase reporter, luminescence, 16 h. Potency, µM (doses to about 46 µM), for the others: at the highest dose activity change, positive = activation, usual class: activators. 330,000 compounds, 1.3% hits. AID 504466, 2011; further: % of control where 0% means no effect; nearly all actives have a fitted effect of over 60% in size
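Genotoxic stress is detected as increased luminescence from luciferase-tagged ELG1 in HEK293T cells, measured with ONE-Glo after a 16 hr treatment at 37 °C.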
SMN2 splice up = qHTS Assay for Enhancers of SMN2 Splice Variant Expression; 210,000 compounds, 2.8% hits; AID 1458, 2008; Potency, µM (series often up to 46.1 µM), without a hit: at the top dose activity change, positive = activation, actives largely listed as activators; HEK293 SMN2-luciferase splicing reporter, luminescence, 30-36 h; further: % of control where 0% means no effect; nearly all actives have a fitted effect of over 55% in size
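qHTS luciferase splicing reporter: luminescence rises when SMN2 exon 7 is included in transfected HEK293 cells. Compound exposure lasted 30-36 h at 37C, with 4.5 mM final sodium butyrate as control, followed by a ONE-Glo read.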
Rab9 promoter act = qHTS Assay for Rab9 Promoter Activators; Huh7 Rab9 promoter-luciferase reporter, luminescence, 24 h; Potency, µM (doses to about 9.22 µM), for inactives: at the top dose activation, negative = inhibition, usual class: activators; 320,000 compounds, 2.8% hits; AID 485297, 2010; further: % of control where 0% means no effect; nearly all actives have a fitted effect of over 60% in size
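Stable Rab9-luc Huh7, 1500 cells/well, 2 h settle; cmpd in DMSO, 24 h, 37 °C/5% CO2; luciferase reagent 10 min RT; luminescence.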
NPC1 prom act = qHTS Assay for NPC1 Promoter Activators; Huh7 NPC1 promoter luciferase reporter, 24 h; Potency, µM (top dose mostly 9.22 µM), inactives show at the top dose activation, hits mostly activators; AID 485313, 2010; 320,000 compounds, 2.4% hits; further: % of control where 0% means no effect; nearly all actives have a fitted effect of over 60% in size
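Cells: Huh7 expressing luciferase under the NPC1 promoter, 1500/well. Seeded 2 h, compound added, incubated 24 h at 37 °C. Luciferase reagent, 10 min ambient, then luminescence.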
FLuc modulator = qHTS profiling assay for firefly luciferase inhibitor/activator using purifed enzyme and Km concentrations of substrates (counterscreen for miR-21 project). Luciferin 4-monooxygenase (Photinus pyralis), P08659. purified FLuc, Km substrates, luminescence inhibition. Potency, µM (highest dose often 57.5 µM), without a hit: at the top dose activity change, negative = inhibition, hits mostly inhibitors. 360,000 compounds, 6.9% hits;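 further: plate controls were vehicle for no effect and reference inhibitor for full effect; nearly all actives have a fitted effect of over 55% in size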
Target sequence (P08659 whole entry, looked up): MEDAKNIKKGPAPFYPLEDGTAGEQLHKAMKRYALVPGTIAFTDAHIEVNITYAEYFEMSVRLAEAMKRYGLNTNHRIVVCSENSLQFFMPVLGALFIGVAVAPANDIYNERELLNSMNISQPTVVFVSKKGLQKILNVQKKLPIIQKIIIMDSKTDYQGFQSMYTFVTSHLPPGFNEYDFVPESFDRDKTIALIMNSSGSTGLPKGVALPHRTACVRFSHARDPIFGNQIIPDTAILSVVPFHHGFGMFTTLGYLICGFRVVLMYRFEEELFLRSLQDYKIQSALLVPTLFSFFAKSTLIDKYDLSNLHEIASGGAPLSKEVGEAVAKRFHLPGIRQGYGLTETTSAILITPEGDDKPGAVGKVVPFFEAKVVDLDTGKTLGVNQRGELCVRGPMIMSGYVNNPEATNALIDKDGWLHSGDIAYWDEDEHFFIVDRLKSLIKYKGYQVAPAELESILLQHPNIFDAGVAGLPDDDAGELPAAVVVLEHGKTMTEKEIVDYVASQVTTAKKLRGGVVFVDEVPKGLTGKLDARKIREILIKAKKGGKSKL
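Purified P. pyralis luciferase, 10 nM final, with Km-level 10 uM D-luciferin and 10 uM ATP in 50 mM Tris acetate pH 7.5, 10 mM Mg acetate, 0.01% Tween-20, 0.05% BSA; 6-point qHTS titration about 60 µM downward; luminescence read.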
Active calls of the source: *; ? = inconclusive; . = no result shown; [ ] = another dose, or the depositor's remark. The call rests on the fitted dose curve; in most records, active means well fitted curve in the direction sought with a large enough effect; inconclusive means small, poorly fitted or top-dose-only effect, or another doubt; inactive means no such curve, though single readings can be large; an effect the other way counts as inactive or inconclusive. Potency means the concentration at half of the fitted maximal effect.

SMILES	ELG1 genotoxic	SMN2 splice up	Rab9 promoter act	NPC1 prom act	FLuc modulator
NC(=O)C(=O)N/N=C1\CCc2ccccc21	?	13µM*	21%	7%	11µM*
Nc1ccc(CCc2nc3ccccc3o2)cc1	2.9µM*	13µM*	1.6µM*	2.5µM*	2.7µM*
CCCCN1C(C)=CC(=C2C(=O)c3ccccc3C2=O)C=C1C	0.82µM*	-25%	0.4µM*	0.5µM*	1.5µM*
C=CCS(=O)(=O)N1CCC(CCOc2ccccc2)(C(=O)OCC)CC1	-7%	.	-2%	0%	2%
Cc1ccc2occ(CC(=O)N(Cc3ccc(Cl)cc3)C3CCS(=O)(=O)C3)c2c1 (stereo not drawn)	.	-7%	.	.	-11%
CCOc1ccc(CCNC(=O)CCCc2cc(-c3ccc(OCC)cc3)on2)cc1	.	0%	.	.	-8%
O=C(O)c1ccc(-c2nc3scc(-c4ccccc4)c3c(=O)[nH]2)cc1	-1%	.	-10%	0%	9.5µM*
O=C(Nc1nc2ccccc2s1)C1CC(=O)N(c2ccc(Br)cc2)C1 (stereo not drawn)	-8%	0%	11%	7%	-15%
COc1cc2nc(N3CCCN(C)CC3)nc(NC3CCN(Cc4ccccc4)CC3)c2cc1OC	.	.	-40%[46.1 µM]	-35%[46.1 µM]	.
Cc1ccc(OCC(=O)Nc2ccc3c(c2)OCO3)cc1C	8%	.	16%	5%	24µM*
COC(=O)c1ccc(-n2nnnc2SCC(=O)Nc2ccccc2F)cc1	0%	.	6%	2%	0%
O=C(CSc1nnc(SCc2ccc(Cl)cc2)s1)N/N=C/c1ccccc1C(=O)O	0%	.	2%	4%	11µM*
O=C1CCCC(O)=C1N=Nc1ccc(C(=O)O)cc1	-4%	.	2%	0%	-2%
CCOc1ccc(N=Nc2ccc(O)c3ncccc23)cc1	?	.	1%	-13%	-13%
COc1ccc(C(=O)Nc2cccc(-c3ccc(N4CCOCC4)nn3)c2)cc1	2%	.	4µM*	?	2.4µM*
COCCCNc1oc(/C=C/c2ccccc2)nc1C#N	2.9µM*	.	1.1µM*	3.5µM*	3.4µM*
Cc1cc(O)ccc1Nc1nc(-c2sc(N)nc2C)cs1	1%	-7%	-8%	1%	?
O=C(Cn1nc(-c2ccc3c(c2)OCCO3)ccc1=O)Nc1cccc(NC(=O)c2ccccn2)c1	?	8%	2%	1%	-5%
COc1ccccc1OCC(=O)N/N=C/c1cccc2cccnc12	-1%	.	-5%	-3%	-18%
Cc1ccc(C(=O)NNC(=S)Nc2cccc3ccccc23)s1	4%	.	28%	1%	11µM*
COc1ccc(NS(=O)(=O)N2CCOCC2)cc1	2%	.	-3%	0%	3%
Cc1[nH]c2ccccc2c1/C=N/NC(=O)c1ccc(N)cc1	7%	.	1%	-5%	12µM*
O=C(Nc1nc2c(s1)CCCC2)C1CCCN1C(=O)c1cccs1 (stereo not drawn)	2%	0%	-1%	2%	2%
COc1ccc(-n2nc(C(=O)NCC(=O)N3CCCCCC3)c3ccccc3c2=O)cc1	-4%	.	7%	-14%	5.4µM*
OC1(C(F)(F)F)CC(c2ccc3ccccc3c2)=NO1 (stereo not drawn)	?	.	-2%	3%	19µM*
SMILES	ELG1 genotoxic	SMN2 splice up	Rab9 promoter act	NPC1 prom act	FLuc modulator
O=C(Cc1ccccc1[N+](=O)[O-])Nc1nccs1	-3%	.	4%	0%	-12%
CC(/C=N/Nc1ccc2nncn2n1)=C\c1ccccc1	5%	.	12%	2%	15µM*
CCC(C)c1ccc(NC(=S)N2CCN(S(C)(=O)=O)CC2)cc1 (stereo not drawn)	-1%	.	9%	3%	2%
N/C(=N\OC(=O)c1cc(Cl)ccc1Cl)c1ccccn1	?	5µM*	5µM*	?	1.5µM*
CCSc1nnc(NC(=O)/C=C/c2ccco2)s1	?	11µM*	4µM*	?	-8%
O=C1c2ccccc2C(=O)N1OCc1ccccc1[N+](=O)[O-]	-1%	1%	-3%	-1%	17µM*
Cc1cc(C(=O)Nc2nnc(C3CCCCC3)s2)cs1	?	13%	1.6µM*	?	-7%[2.3 µM]
Cc1ccc(-n2nc3ccc(N)cc3n2)c(C)c1	?	.	22%	2%	7.6µM*
COc1ccc(Nc2cc(C(=O)NCc3ccccn3)c3ccccc3n2)c(OC)c1	-6%	1%	?	6%	11µM*
Nn1c(Cc2ccccc2)nc2sc3c(c2c1=O)CCC3	-7%	.	1%	-3%	0%
COc1cc(OC)c(C(=O)OCC(=O)N2CCOCC2)cc1OC	10%	.	4%	-1%	3%
CCC(=O)Nc1nc(C)c(-c2csc(Nc3cccc(C(=O)O)c3)n2)s1	-5%	27%	-3%	-1%	11µM*
C/C(=N\NC(=O)c1c[nH]c2ccccc12)c1ccc2c(c1)OCO2	8%	17%	28%	3%	27µM*
COc1cccc(-c2nn(-c3ccccc3)cc2C(=O)O)c1	2%	-18%	-7%	-4%	?
CC(C)(C)C1CCc2c(sc(NC(=O)c3ccco3)c2C(N)=O)C1 (stereo not drawn)	?	-60%	2.8µM*	?	0.43µM*
CCOc1ccc(C(=O)Nc2ccc3c(c2)OCCO3)cc1OC	18µM*	13µM*	?	?	2.7µM*
CCc1ccc(/C=C/C(=O)C2C(=O)c3ccccc3C2=O)cc1	1%	?	?	?	0.43µM*
CC(C)(C)c1ccc(OCc2ccc(C(=O)Nc3cccnc3)o2)cc1	?	.	0.35µM*	0.45µM*	15µM*
COc1cccc(-n2cnc3scc(-c4cccs4)c3c2=O)c1	-3%	-7%	1%	3%	-2%
Cc1ccccc1Nc1nc(-c2sc(NC(=O)c3ccco3)nc2C)cs1	-2%	-6%	1%	0%	?
Cc1cc(C(=O)NCc2ccco2)c2ccccc2n1	-3%	27%	-6%	-5%	-1%
O=C(CSc1nnnn1-c1ccccc1)N1N=CCC1c1ccccc1 (stereo not drawn)	2%	19%	14%	4%	15µM*
CCC(=O)Nc1cccc(-c2cc3ccccc3oc2=O)c1	?	-37%	?	?	12µM*
CCCCn1c(N)c(N(Cc2ccccc2OC)C(=O)COc2ccc(F)cc2Cl)c(=O)[nH]c1=O	-3%	.	-6%	-1%	0%
O=C(NCCc1ccccc1)c1noc2c1CCc1ccccc1-2	8%	16%	?	17%	-16%
Cc1ccc(NC(=S)N/N=C/c2c(C)nn(-c3ccccc3)c2N2CCCC2)cc1	-3%	.	1%	3%	0%

From PubChem BioAssay
